In PubChem BioAssay (NCI):
The panel holds about 83,000 compounds, 20% with a hit somewhere; the sample as a whole holds those more often.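 A percent growth of 40 corresponds to 60% growth inhibition; 0 means no net growth; -100 means all cells died. Active threshold: below 10.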 Unmarked numbers belong to inactive results. Active and inactive are the calls of the source.

Tests used:
Assay in all cases: NCI-60 one-dose screen, 48 h (100 = growth as untreated, 0 = no growth, -100 = all killed)
Conditions in all cases: 10 µM unless noted
T-47D breast = system: T-47D breast
BT-549 breast = system: BT-549 breast
SW-620 colon = system: SW-620 colon
MCF7 breast = system: MCF7 breast
HCT-116 colon = system: HCT-116 colon
HCC-2998 colon = system: HCC-2998 colon
KM12 colon = system: KM12 colon
MDA-MB-468 breast = system: MDA-MB-468 breast
MDA-MB-435 melanoma = system: MDA-MB-435 melanoma

SMILES	growth (T-47D breast)	growth (BT-549 breast)	growth (SW-620 colon)	growth (MCF7 breast)	growth (HCT-116 colon)	growth (HCC-2998 colon)	growth (KM12 colon)	growth (MDA-MB-468 breast)	growth (MDA-MB-435 melanoma)
CCCCCCCS(=O)(=O)N1CCCC(C(=O)Nc2nc3ccc(NC(=O)c4ccc(F)c(OC)c4F)cc3s2)C1 (centres undefined)	41.9%	55.8%	64.6%	27.6%	25.1%	58.2%	63.8%	-4.4% (active)	
Nc1n[nH]c2cccc(C#Cc3cccc(NC(=O)c4cccc(Cl)c4)c3)c12	7.26% (active)		42.1%	15.9%	12.3%	30.4%	20.2%	46%	22.7%
COc1ccc(C(=O)/C=C/c2cccnc2)cc1S(N)(=O)=O	16.9%		13.2%	7.45% (active)	-18.1% (active)	77.3%	1.84% (active)	20.5%	
O=C(NNc1nc2cc(C(F)(F)F)ccc2n2cccc12)c1cnccn1	-74% (active)		-26.4% (active)	-62.4% (active)	-94.6% (active)	-72.2% (active)	-55% (active)	-47.7% (active)	-56.1% (active)
COc1ccc(C(=O)/C=C/c2cccc(Cl)c2Cl)cc1S(N)(=O)=O	-17.3% (active)		-47.3% (active)	-39.7% (active)	-98% (active)	-48.5% (active)	-62.3% (active)	-16.4% (active)	14.3%
CC(=O)N1CCN(Cc2ccc3c(NNC(=O)c4cnccn4)nc4cc(F)ccc4n23)CC1	16.4%			16.4%	19.5%	61.3%	32.6%	6.88% (active)	37.4%
NS(=O)(=O)c1ccc(-n2cc(-c3cccc(NC(=O)c4cc(Cl)cc(Cl)c4)c3)nn2)cc1	48%		54.7%	37.1%	45.4%	51%	2.24% (active)	72.8%	50.4%
COc1ccc(C(=O)/C=C/c2ccc(Cl)c(Cl)c2)cc1S(N)(=O)=O	-54.7% (active)		-48.8% (active)	-48.7% (active)	-96.2% (active)	-74.1% (active)	-46.7% (active)	-19.4% (active)	2.27% (active)
COc1ccc(C2=NN(c3ccccc3)C(c3ccc(OCc4ccccc4)c(OC)c3)C2)cc1OC (centres undefined)	89.4%		101%	84.8%	85.9%	117%	91.8%	105%	105%
COc1ccc(-c2nnc3ccc(N/N=C/c4ccc(O)cc4)nn23)cc1	45.4%		67.1%	13.2%	27.3%	14.9%	28.5%	48.2%	45.8%
Cc1cc(N=C2NC(=O)CS2)n[nH]1	101%		103%	-92.2% (active)	103%	112%	101%	114%	113%
COc1cccc(/C=C/C(=O)c2ccc(OC)c(S(N)(=O)=O)c2)c1	21%		8.39% (active)	7.97% (active)	-73.8% (active)	29.7%	-41.6% (active)	20%	
C/C(=N\Nc1ccc(S(N)(=O)=O)cc1)c1ccc(N=Nc2c(Nc3ccccc3)[nH][nH]c2=O)cc1	-30.8% (active)		18.1%	-31.2% (active)	0.299% (active)	-24.6% (active)	3.69% (active)	-35.6% (active)	-13.6% (active)
CN1CCN(c2ccc(C(=O)/C=C/c3ccc(Br)cc3)cc2)CC1	15.2%		19.4%	6.72% (active)	7.41% (active)	14.7%	10.6%	-1.53% (active)	22.5%
NS(=O)(=O)c1ccc(-n2cc(-c3cccc(NC(=O)c4ccc(Cl)c(C(F)(F)F)c4)c3)nn2)cc1	-11.1% (active)		42%	1.38% (active)	26.2%	41.8%	5.73% (active)	-0.759% (active)	47.2%
O=C(NNc1nc2cc(F)ccc2n2c(CN3CCCCC3)ccc12)c1cnccn1	-61.5% (active)		2.86% (active)	-55.9% (active)		-65.2% (active)	-29.8% (active)	-62.8% (active)	-46.3% (active)
COc1ccc(C(=O)/C=C/c2ccccc2Br)cc1S(N)(=O)=O	-5.31% (active)		-45.7% (active)	-70.5% (active)	-97% (active)	-65.6% (active)	-71% (active)	-60.3% (active)	23.4%
CN1CCN(c2ccc3c(c2)nc(NNC(=O)c2ncccn2)c2cccn23)CC1	-22.3% (active)		-6.01% (active)	-17.6% (active)		-87.7% (active)	-14.2% (active)	-42.8% (active)	-45.7% (active)
Cc1ccc(-c2nnc3ccc(N/N=C/c4ccccc4)nn23)cc1	98.8%		90.6%	47.9%	99.5%	111%	57.2%	91.4%	76.1%
COc1ccc(C(=O)/C=C/c2cc3c(cc2Br)OCO3)cc1S(N)(=O)=O	-34.1% (active)		-42.7% (active)	-1.63% (active)	-98% (active)	-53.8% (active)	-57.9% (active)	23.8%	5.61% (active)
O=C(Cn1c(/C=C/c2cccc([N+](=O)[O-])c2)nc2ccccc2c1=O)Nc1ccccc1	82.6%		91.2%	42.2%	57.6%	120%	74.6%	98.9%	
C[C@H]1CN(C(=O)c2ccc3c(NNC(=O)c4ccncn4)nc4cc(F)c(F)cc4n23)CCN1	21.3%		38%	17.4%	21.7%	61.7%	37%	7.53% (active)	37.4%
CCN1CCN(Cc2ccc(C(=O)Nc3cccc(C#Cc4cccc5[nH]nc(N)c45)c3)cc2C(F)(F)F)CC1	-67.2% (active)		-50.5% (active)	-84.9% (active)	-86.8% (active)	-91.5% (active)	-73.2% (active)	-85.5% (active)	-69.1% (active)
N#Cc1c(NCc2ccccc2)n[nH]c1Nc1ccccc1	17.2%			41.6%	33.1%	99.7%	55.7%		56.6%
COc1ccccc1/C=C/C(=O)c1ccc(OC)c(S(N)(=O)=O)c1	17%		20.5%	8.25% (active)	5% (active)	29.5%	6.73% (active)	20.7%	27.2%
CN1CCN(c2ccc3c(c2)nc(NNC(=O)c2cnccn2)c2cccn23)CC1	-55.6% (active)			-39.1% (active)	-52.1% (active)	-44.5% (active)	1.89% (active)	-42.2% (active)	5.71% (active)
Cc1cnc(C(=O)NNc2nc3cc(F)ccc3n3c(C(=O)N4CC5CC(C4)N5)ccc23)cn1	32.1%		32%	18.7%	17.5%	58.7%	39.8%	13.8%	45.4%
COc1cc(OC)cc(C(=O)Nc2cccc(-c3cn(-c4ccc(S(N)(=O)=O)cc4)nn3)c2)c1	87.8%		99.6%	77.3%	94%	107%	87.9%	95.4%	
